Reference: the supplement of paper PMC9262897, “Low-cost anti-mycobacterial drug discovery using engineered E. coli” (Nature Communications, 2022)
Counter-ions that a name gives are not always drawn. ± gives the standard deviation of the averaged measurements.

Legend:
Assay in all cases: growth (OD600 after 10 h); higher = more growth (less inhibition)
[1] = test system: E. coli TESEC Alr+ wild-type control; conditions: compound 0.1 mM; raw OD600 reference: median of DMSO wells 0.241, cell-free background 0.041
Method: (§1)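 TESEC Mtb Alr E. coli, or the Alr+ wild-type control, in 384-well plates with Prestwick library compounds at 0.1 mM and 1% DMSO, across arabinose induction levels of 1E3 to 1E7 nM. Growth is read as OD600 after 10 h at 37 °C in triplicate biological replicates.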

E. coli TESEC Mtb Alr [2] = conditions: compound 0.1 mM
Method: as §1

E. coli TESEC Mtb Asd = conditions: compound 0.1 mM
Method: (§2)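 TESEC E. coli strains in which the native enzyme is deleted and replaced by arabinose-inducible Mtb Asd, DapB, CysH or TrpD, each grown in its selective medium. Strains were screened against the Prestwick library at 0.1 mM and 1% DMSO in 384-well format at low and high arabinose induction. Growth is read as OD600 after 10 h in triplicate.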

E. coli TESEC Mtb DapB = conditions: compound 0.1 mM
Method: as §2

[3] = test system: E. coli TESEC Alr+ wild-type control; conditions: compound 0.1 mM; raw OD600 reference: median of DMSO wells 0.49, cell-free background 0.052
Method: (§3)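 TESEC Mtb Alr E. coli (ΔaraC ΔtolC ΔentC Δalr ΔdadX, arabinose-inducible Mtb Alr) or the Alr+ wild-type control strain, grown in defined M9-fructose medium without D-alanine in 96-well plates with Prestwick library compounds at 0.1 mM and 1% DMSO. Low Alr induction is 0.1 µM arabinose and high induction is 10 mM arabinose.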

E. coli TESEC Mtb Alr [4] = conditions: compound 0.1 mM; remark: listed apart in the source
Method: as §3

[5] = arabinose 1000 nM, raw OD600 reference: median of DMSO wells 0.294, cell-free background 0.041
[6] = arabinose 10000 nM, raw OD600 reference: median of DMSO wells 0.264, cell-free background 0.041
[7] = arabinose 100000 nM, raw OD600 reference: median of DMSO wells 0.201, cell-free background 0.041
[8] = arabinose 1000000 nM, raw OD600 reference: median of DMSO wells 0.193, cell-free background 0.041
[9] = arabinose 10000000 nM, raw OD600 reference: median of DMSO wells 0.146, cell-free background 0.041
[10] = arabinose induction (level): High, raw OD600 reference: median of DMSO wells 0.331, cell-free background 0.041
[11] = arabinose induction (level): Low, raw OD600 reference: median of DMSO wells 0.417, cell-free background 0.041
[12] = arabinose induction (level): High, raw OD600 reference: median of DMSO wells […], cell-free background 0.041
[13] = arabinose induction (level): Low, raw OD600 reference: median of DMSO wells 0.227, cell-free background 0.041
[14] = arabinose 100 nM, raw OD600 reference: median of DMSO wells 0.413, cell-free background 0.052
[15] = arabinose 10000000 nM, raw OD600 reference: median of DMSO wells […], cell-free background 0.052

Compound: Cc1cccn2c(=O)c(-c3nnn[nH]3)cnc12 [Pemirolast potassium]
- growth [1]: 0.218 ± 0.011
- growth (E. coli TESEC Mtb Alr [2]; [5]): 0.268 ± 0.011
- growth (E. coli TESEC Mtb Alr [2]; [6]): 0.2352 ± 0.0021
- growth (E. coli TESEC Mtb Alr [2]; [7]): 0.151 ± 0.0021
- growth (E. coli TESEC Mtb Alr [2]; [8]): 0.148 ± 0.0043
- growth (E. coli TESEC Mtb Alr [2]; [9]): 0.125 ± 0.0032
- growth (E. coli TESEC Mtb Asd; [10]): 0.284 ± 0.1
- growth (E. coli TESEC Mtb Asd; [11]): 0.371 ± 0.089
- growth (E. coli TESEC Mtb DapB; [12]): 0.212 ± 0.028
- growth (E. coli TESEC Mtb DapB; [13]): 0.223 ± 0.014
- growth [3]: 0.49 ± 0.067
- growth (E. coli TESEC Mtb Alr [4]; [14]): 0.421 ± 0.012
- growth (E. coli TESEC Mtb Alr [4]; [15]): 0.311 ± 0.014

Compound: CCCC(=O)Nc1ncnc2c1ncn2[C@@H]1O[C@@H]2COP(=O)(O)O[C@H]2[C@H]1OC(=O)CCC [Bucladesine sodium salt]
- growth [1]: 0.25 ± 0.0053
- growth (E. coli TESEC Mtb Alr [2]; [5]): 0.31 ± 0.019
- growth (E. coli TESEC Mtb Alr [2]; [6]): 0.275 ± 0.0043
- growth (E. coli TESEC Mtb Alr [2]; [7]): 0.206 ± 0.015
- growth (E. coli TESEC Mtb Alr [2]; [8]): 0.189 ± 0.0065
- growth (E. coli TESEC Mtb Alr [2]; [9]): 0.138 ± 0.012
- growth (E. coli TESEC Mtb Asd; [10]): 0.355 ± 0.06
- growth (E. coli TESEC Mtb Asd; [11]): 0.47 ± 0.008
- growth (E. coli TESEC Mtb DapB; [12]): 0.2 ± 0.016
- growth (E. coli TESEC Mtb DapB; [13]): 0.218 ± 0.014
- growth [3]: 0.565 ± 0.093
- growth (E. coli TESEC Mtb Alr [4]; [14]): 0.405 ± 0.011
- growth (E. coli TESEC Mtb Alr [4]; [15]): 0.362 ± 0.013

Compound: CNc1ncnc2c1ncn2[C@@H]1O[C@H](CO)[C@@H](O)[C@H]1O [N6-methyladenosine]
- growth [1]: 0.283 ± 0.008
- growth (E. coli TESEC Mtb Alr [2]; [5]): 0.334 ± 0.023
- growth (E. coli TESEC Mtb Alr [2]; [6]): 0.263 ± 0.0068
- growth (E. coli TESEC Mtb Alr [2]; [7]): 0.261 ± 0.012
- growth (E. coli TESEC Mtb Alr [2]; [8]): 0.189 ± 0.003
- growth (E. coli TESEC Mtb Alr [2]; [9]): 0.15 ± 0.0032
- growth (E. coli TESEC Mtb Asd; [10]): 0.343 ± 0.044
- growth (E. coli TESEC Mtb Asd; [11]): 0.416 ± 0.023
- growth (E. coli TESEC Mtb DapB; [12]): 0.21 ± 0.0029
- growth (E. coli TESEC Mtb DapB; [13]): 0.209 ± 0.0066
- growth [3]: 0.539 ± 0.094
- growth (E. coli TESEC Mtb Alr [4]; [14]): 0.28 ± 0.065
- growth (E. coli TESEC Mtb Alr [4]; [15]): 0.364 ± 0.0048

Compound: O=C(O)c1cc(-c2ccc(F)cc2F)ccc1O [Diflunisal]
- growth [1]: 0.128 ± 0.0035
- growth (E. coli TESEC Mtb Alr [2]; [5]): 0.151 ± 0.018
- growth (E. coli TESEC Mtb Alr [2]; [6]): 0.105 ± 0.0038
- growth (E. coli TESEC Mtb Alr [2]; [7]): 0.119 ± 0.003
- growth (E. coli TESEC Mtb Alr [2]; [8]): 0.086 ± 0.0022
- growth (E. coli TESEC Mtb Alr [2]; [9]): 0.112 ± 0.0029
- growth (E. coli TESEC Mtb Asd; [10]): 0.218 ± 0.059
- growth (E. coli TESEC Mtb Asd; [11]): 0.139 ± 0.0027
- growth (E. coli TESEC Mtb DapB; [12]): 0.172 ± 0.0032
- growth (E. coli TESEC Mtb DapB; [13]): 0.17 ± 0.0045
- growth [3]: 0.279 ± 0.0091
- growth (E. coli TESEC Mtb Alr [4]; [14]): 0.248 ± 0.052
- growth (E. coli TESEC Mtb Alr [4]; [15]): 0.136 ± 0.006

Compound: Nc1nc(N)c2nc(-c3ccccc3)c(N)nc2n1 [Triamterene]
- growth [1]: 0.135 ± 0.0027
- growth (E. coli TESEC Mtb Alr [2]; [5]): 0.146 ± 0.012
- growth (E. coli TESEC Mtb Alr [2]; [6]): 0.12 ± 0.0045
- growth (E. coli TESEC Mtb Alr [2]; [7]): 0.138 ± 0.0069
- growth (E. coli TESEC Mtb Alr [2]; [8]): 0.0711 ± 0.0011
- growth (E. coli TESEC Mtb Alr [2]; [9]): 0.119 ± 0.0058
- growth (E. coli TESEC Mtb Asd; [10]): 0.235 ± 0.014
- growth (E. coli TESEC Mtb Asd; [11]): 0.411 ± 0.015
- growth (E. coli TESEC Mtb DapB; [12]): 0.165 ± 0.0077
- growth (E. coli TESEC Mtb DapB; [13]): 0.203 ± 0.046
- growth [3]: 0.422 ± 0.0047
- growth (E. coli TESEC Mtb Alr [4]; [14]): 0.416 ± 0.0074
- growth (E. coli TESEC Mtb Alr [4]; [15]): 0.122 ± 0.016

Compound: OCCN(CCO)c1nc(N2CCCCC2)c2nc(N(CCO)CCO)nc(N3CCCCC3)c2n1 [Dipyridamole]
- growth [1]: 0.0642 ± 0.0085
- growth (E. coli TESEC Mtb Alr [2]; [5]): 0.0575 ± 0.0086
- growth (E. coli TESEC Mtb Alr [2]; [6]): 0.0482 ± 0.0011
- growth (E. coli TESEC Mtb Alr [2]; [7]): 0.0725 ± 0.015
- growth (E. coli TESEC Mtb Alr [2]; [8]): 0.05417 ± 0.00046
- growth (E. coli TESEC Mtb Alr [2]; [9]): 0.135 ± 0.016
- growth (E. coli TESEC Mtb Asd; [10]): 0.079 ± 0.002
- growth (E. coli TESEC Mtb Asd; [11]): 0.0913 ± 0.034
- growth (E. coli TESEC Mtb DapB; [12]): 0.195 ± 0.035
- growth (E. coli TESEC Mtb DapB; [13]): 0.205 ± 0.033
- growth [3]: 0.0816 ± 0.027
- growth (E. coli TESEC Mtb Alr [4]; [14]): 0.068 ± 0.006
- growth (E. coli TESEC Mtb Alr [4]; [15]): 0.0709 ± 0.0012

Compound: Cc1ccc(S(=O)(=O)NC(=O)NN2CCCCCC2)cc1 [Tolazamide]
- growth [1]: 0.256 ± 0.0047
- growth (E. coli TESEC Mtb Alr [2]; [5]): 0.293 ± 0.0069
- growth (E. coli TESEC Mtb Alr [2]; [6]): 0.281 ± 0.005
- growth (E. coli TESEC Mtb Alr [2]; [7]): 0.249 ± 0.0083
- growth (E. coli TESEC Mtb Alr [2]; [8]): 0.186 ± 0.012
- growth (E. coli TESEC Mtb Alr [2]; [9]): 0.17 ± 0.0032
- growth (E. coli TESEC Mtb Asd; [10]): 0.293 ± 0.026
- growth (E. coli TESEC Mtb Asd; [11]): 0.414 ± 0.05
- growth (E. coli TESEC Mtb DapB; [12]): 0.214 ± 0.0044
- growth (E. coli TESEC Mtb DapB; [13]): 0.235 ± 0.015
- growth [3]: 0.482 ± 0.053
- growth (E. coli TESEC Mtb Alr [4]; [14]): 0.398 ± 0.017
- growth (E. coli TESEC Mtb Alr [4]; [15]): 0.354 ± 0.014

Compound: O=C(O)c1cc(=O)c2c(OCC(O)COc3cccc4oc(C(=O)O)cc(=O)c34)cccc2o1 [Cromolyn disodium salt]
- growth [1]: 0.2571 ± 0.0016
- growth (E. coli TESEC Mtb Alr [2]; [5]): 0.311 ± 0.019
- growth (E. coli TESEC Mtb Alr [2]; [6]): 0.275 ± 0.0036
- growth (E. coli TESEC Mtb Alr [2]; [7]): 0.21 ± 0.014
- growth (E. coli TESEC Mtb Alr [2]; [8]): 0.201 ± 0.011
- growth (E. coli TESEC Mtb Alr [2]; [9]): 0.14 ± 0.0057
- growth (E. coli TESEC Mtb Asd; [10]): 0.389 ± 0.04
- growth (E. coli TESEC Mtb Asd; [11]): 0.489 ± 0.01
- growth (E. coli TESEC Mtb DapB; [12]): 0.189 ± 0.013
- growth (E. coli TESEC Mtb DapB; [13]): 0.228 ± 0.034
- growth [3]: 0.602 ± 0.064
- growth (E. coli TESEC Mtb Alr [4]; [14]): 0.403 ± 0.011
- growth (E. coli TESEC Mtb Alr [4]; [15]): 0.361 ± 0.01
